SW480 rerep: A quantitative high throughput screen for small molecules that induce DNA re-replication in SW480 colon adenocarcinoma cells; 340,000 tested, 1.8% active; SW480 DNA re-replication, Hoechst DNA content imaging, 48 h; AID 624297, 2012; Potency, µM (titrated, usually from 46.1 µM), for inactives: top-dose re-replication activation, hits mostly activators; further: % of control where 0% means no effect; nearly all actives have a fitted effect of over 55% in size
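Per well, 250 cells were exposed to pinned compound for 48 hr. Nuclear DNA was visualised with Hoechst (40 min, 37 C) and total object intensity recorded by fluorescence scanning.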
Gal4-VP16 FLuc: VP16 counterscreen qHTS for inhibitors of ROR gamma transcriptional activity; Potency, µM (doses to about 53.6 µM), inactives show at the highest dose activity, negative = inhibition, most hits filed as inhibitors; Drosophila S2 Gal4-VP16 UAS-luciferase, luminescence, 20 h; 310,000 tested, 3.5% active;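 further: Gal4-VP16 expression switched on by copper sulfate through the metallothionein promoter; on the % scale 0 is the no-effect control and ±100 the full control effect; nearly all actives have a fitted effect of over 50% in size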
ELG1 DNA repair: qHTS screen for small molecules that inhibit ELG1-dependent DNA repair in human embryonic kidney (HEK293T) cells expressing luciferase-tagged ELG1 | HEK293T ELG1-luciferase reporter, luminescence, 16 h; DNA damage induced by 5-fluorouridine | Potency, µM (titrated, usually from 46.1 µM), without a hit: at the highest dose activity change, negative = inhibition, hits mostly inhibitors | 330,000 tested, 2.3% active | AID 504467, 2011; further: on the % scale 0 is the no-effect control and ±100 the full control effect; nearly all actives have a fitted effect of over 55% in size
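Cells (2,000 per well) received 5-fluorouridine plus test compound or DMSO and were incubated 16 hr at 37 °C, 5% CO2. Luciferase activity was read by luminescence 30 min after ONE-Glo addition; signal suppression marked inhibition of damage-induced ELG1 function.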
RORg inh: qHTS for inhibitors of ROR gamma transcriptional activity. Drosophila S2 Gal4-RORgamma UAS-luciferase reporter, 20 h. 310,000 tested, 5.4% active. Nuclear receptor ROR-gamma (Mus musculus), P51450. Potency, µM (titrated, usually from 53.6 µM), for the others: at the top dose activity change, negative = inhibition, actives largely listed as inhibitors. AID 2551, 2010; further: on the % scale 0 is the no-effect control and ±100 the full control effect; nearly all actives have a fitted effect of over 60% in size
Target sequence (P51450 whole entry, looked up, the tested form may be a part): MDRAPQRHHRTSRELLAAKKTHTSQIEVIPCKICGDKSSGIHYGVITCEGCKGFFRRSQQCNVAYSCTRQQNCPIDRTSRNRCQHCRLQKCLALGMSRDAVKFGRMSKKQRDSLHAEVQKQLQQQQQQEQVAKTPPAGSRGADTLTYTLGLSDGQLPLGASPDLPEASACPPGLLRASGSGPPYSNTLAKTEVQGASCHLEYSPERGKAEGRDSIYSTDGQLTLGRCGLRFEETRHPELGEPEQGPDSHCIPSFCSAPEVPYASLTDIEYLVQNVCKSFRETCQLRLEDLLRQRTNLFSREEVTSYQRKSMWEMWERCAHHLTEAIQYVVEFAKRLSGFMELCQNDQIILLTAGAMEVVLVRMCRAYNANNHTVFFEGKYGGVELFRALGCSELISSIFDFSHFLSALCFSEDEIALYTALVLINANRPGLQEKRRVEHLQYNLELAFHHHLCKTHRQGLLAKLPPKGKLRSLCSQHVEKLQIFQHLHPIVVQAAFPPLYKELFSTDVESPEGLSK
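Read-out: Photinus luciferase luminescence; inhibitors lower reporter signal. Insect Schneider cells with Gal4-ROR gamma fusion under metallothionein promoter, UAS reporter; 700 uM final copper sulfate induction, 20 hr, ambient temperature.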
MCF10A rerep: A quantitative high throughput screen for small molecules that induce DNA re-replication in MCF 10a normal breast cells; MCF 10A DNA re-replication, Hoechst nuclear intensity, 48 h; AID 624296, 2012; 350,000 tested, 2.9% active; Potency, µM (series often up to 46.1 µM), for inactives: top-dose activity, positive = re-replication, most hits filed as activators; further: % of control where 0% means no effect; nearly all actives have a fitted effect of over 50% in size
* hit, by the source's call; ? = inconclusive; · = no result given; ! = not active in a repeat; [ ] = another dose, or the depositor's remark. An excerpt weighted towards active compounds, which were near 10% of everything screened. The call rests on the fitted dose curve; in most records, active means well fitted curve in the direction sought with a large enough effect; inconclusive means small, poorly fitted or top-dose-only effect, or another doubt; inactive means no such curve, though single readings can be large; an effect the other way counts as inactive or inconclusive. Potency means the concentration at half of the fitted maximal effect.

SMILES | SW480 rerep | Gal4-VP16 FLuc | ELG1 DNA repair | RORg inh | MCF10A rerep
Cc1csc(NC(=O)/C=C/c2ccc(C)o2)n1 | 0% | -17% | ? | 4.5µM* | -2%
Cc1ccc(NC(=O)c2ccc(F)cc2)cc1S(=O)(=O)N1CCCCCC1 | -11% | 0% | 16µM* | 1% | ?
CC(C)c1ccc2nc3sc(C(=O)N4CCc5ccccc5C4)c(N)c3cc2c1 | 2% | 0% | ? | -23% | ?
C/C(=N\NC(=S)Nc1cc(S(=O)(=O)N2CCOCC2)ccc1Cl)c1ccc(N2CCOCC2)cc1 | 2% | 11µM* | ? | 2.8µM* | 3%
C[C@H](NC(=O)c1nc[nH]c1C(=O)NC(c1ccccc1)c1ccccc1)C(=O)OCc1ccccc1 | 4% | 35µM* | -5% | ? | -21%
c1ccc(-c2nc3nc4ccccc4nc3n2Cc2ccco2)cc1 | -4% | 20µM* | 0% | -91% | ?
CN(c1ncc(C(F)(F)F)cc1Cl)n1cc(C(N)=O)c2ccccc2c1=O | -5% | -2% | -7% | 5% | -6%
Cc1ccc(/C=C2\SC(=S)N(CCCC(=O)N3CCOCC3)C2=O)cc1 | ? | ? | 13µM* | 3.2µM* | ?
CN1CCN(c2nc(-c3ccccc3O)nc3ccccc23)CC1 | ? | -14% | ? | 8.9µM* | -2%
NCCCCCCCCCCNS(=O)(=O)c1cccc2c(Cl)cccc12 | · | 32µM* | · | ? | ·
Cc1ccc(C)c(N2CCN(C(=S)Nc3ccc4nc(N5CCN(C)CC5)cc(C)c4c3)CC2)c1 | -14% | ? | ? | 11µM* | ?
Cn1ccc(C(=O)OCC(=O)Nc2ccccc2Cl)n1 | 61% | 22% | 2% | -2% | 50%
Cc1nn(CC(=O)Nc2c(F)c(F)cc(F)c2F)c(=O)c2cccn12 | -23% | 1% | 13% | 10% | -5%
COc1c(C(=O)NC(=S)Nc2nnn(C)n2)cc2ccccc2c1Br | -2% | 4µM* | 15% | 2.5µM* | 10%
Fc1cc(F)cc(NC(=S)NN2CCOCC2)c1 | -2% | 7%[10 µM] | -10% | 10µM* | 0%
NS(=O)(=O)c1ccc(NC(=O)COC(=O)CC2Sc3ccccc3NC2=O)cc1 (stereo unspecified) | -18% | · | ? | · | -4%
CC(C)CCNC(=O)CCn1c(=S)oc2ccccc21 | 0% | -6% | 10% | 28% | 6%
CCCN(CC1CC1)C(=O)CSc1nnc(-c2cc(-c3cccs3)nc3ccccc23)o1 | 1% | -19% | 9.2µM* | -12% | -7%
CC(=O)Nc1ccc(S(=O)(=O)NNC2=NS(=O)(=O)c3ccccc32)cc1 | 6% | -24% | 1% | 10µM* | 5%
COc1ccc(C(C)=O)cc1COC(=O)CCC(=O)c1cccs1 | -12% | · | 16% | · | -1%
O=C(Cn1cncn1)c1ccc(F)cc1F | -12% | -2% | 8% | 3% | 2%
CCN(CC)S(=O)(=O)c1cccc(C(=O)NCC2CCCCC2)c1 | -1% | 1% | -20% | 31% | 7%
O=C(c1cnccn1)N1CCC2(CCCN(c3ccccn3)C2)CC1 | · | 0% | · | 12% | ·
CCOc1ccc(CC(=O)N2CCN=C2SC)cc1 | -4% | 1% | -9% | 19% | 0%
S=C(NC1CCCC1)N1CCN(c2cccc(Cl)c2)CC1 | -6% | -25% | ? | 11µM* | 7%
SMILES | SW480 rerep | Gal4-VP16 FLuc | ELG1 DNA repair | RORg inh | MCF10A rerep
O=S(=O)(Nc1nc(-c2sccc2Cl)cs1)c1cc(Cl)ccc1Cl | -1% | -5% | -1% | 25% | 8.2µM*
Nc1c2nc(-c3ccccc3)[nH]c(=O)c2nc(=O)n1-c1ccccc1 | -13% | ? | 16% | -42% | ?
O=C(N/N=C/c1cnc(N2CCCCC2)s1)c1ccc(Cl)cc1 | -31% | ? | ? | 2.2µM* | -5%
COc1ccc(OC)c(/C=C/c2ccc3cccc(O)c3n2)c1 | · | 4.5µM* | ? | 2.5µM* | ·
COc1cccc(CN(C(=O)c2cccs2)C2CCS(=O)(=O)C2)c1 (stereo unspecified) | -6% | -17% | 0% | 8% | 1%
O=C(CN1CCCCCCC1)Nc1cccc(Cl)c1Cl | -2% | -9% | -1% | -10% | ?
CC(=O)Nc1c(-c2ccccc2)c2cc(Br)ccc2[nH]c1=O | 5% | -12% | 0% | 15% | 0.73µM*
O=[N+]([O-])c1cnccc1NC1CCCCC1 | 2% | 8% | 11% | 0% | 1%
O=C(NCC1CCCO1)c1ccc(COc2ccccc2Br)cc1 (stereo unspecified) | ? | -3% | -3% | 33% | 3%
Cc1cccn2c(=O)c(-c3nnn[nH]3)cnc12 | -4% | -1% | · | -15% | 4%
O=C(O)COc1ccccc1/C=N/NC(=O)c1cccc(S(=O)(=O)Nc2cccc(Cl)c2)c1 | -3% | 10% | 2% | -1% | -1%
Cc1ccc(-n2nnnc2-c2cnn(-c3ccc(F)cc3)c2C(F)(F)F)cc1 | 0% | 22µM* | ? | ? | 14%
CC1CCCN(C(=O)Cn2nnc(-c3ccc([N+](=O)[O-])cc3)n2)C1 (stereo unspecified) | · | 0% | 3% | 0% | ·
COc1cc2nc(N3CCN(C(=O)C4COc5ccccc5O4)CC3)nc(N)c2cc1OC (stereo unspecified) | 21µM*! | ? | ? | 12% | 15µM*!
COc1ccccc1N1CCN(CCCNC(=O)C2CCCN(c3ncnc4c3nc3n4CCCCC3)C2)CC1 (stereo unspecified) | -2% | 0% | 12µM* | -14% | 8%
CCn1cc2nc(SCC(=O)Nc3ccc(OC)cc3OC)n(Cc3ccc(OC)cc3)c(=O)c2n1 | 7.3µM* | -6% | -11% | 5% | 3.3µM*
N#CCCN(Cc1cccnc1)S(=O)(=O)c1ccc(S(=O)(=O)N2CCCCCC2)cc1 | 1% | -1% | ? | 0% | -3%
CCn1c(COc2ccccc2C)nnc1SCC(=O)N1CCN(c2ccccc2)CC1 | 1% | -13% | ? | 41% | -4%
N=C1SC(c2ccccc2)C(=O)N1c1ncc(Cc2ccccc2Cl)s1 (stereo unspecified) | 0% | 1.3µM* | 4% | 1.4µM* | ?
CCCC(=O)Nc1nn(C)c2nc3cc(C)ccc3cc12 | · | -6% | -7% | 17% | ·
CCOC(=O)C(=Cc1ccccc1)C(=O)OCC | · | 13µM* | · | 13µM* | ·
COc1ccc(C)c2sc(NC(=O)c3cccc(N4C(=O)CCC4=O)c3)nc12 | -17% | -1% | 2% | 46% | -43%
